Bioassay records from PubChem BioAssay.
Autofluor 339 = intrinsic fluorescence of library compounds, ex339/em460 – biochemical, MLSMR library, data from DPM-DC assay, artefact control, profiling panel; compound autofluorescence, ex339/em460 nm, NADH buffer; stronger effect = higher value; 1 = no-compound wells, NADH background; fluorescence fold increase at 10 µM; 65,000 compounds, 5.5% hits;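 active = at 10 µM, mean starting fluorescence two-fold or more over control wells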;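 note: signal is the first read of a kinetic run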
A340 absorber = compounds absorbing at 340 nm. compound absorbance at 340 nm, fold over control. fold change at 10 µM. AID 708. 65,000 tested, under 10 active;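 active = at 10 µM dose, initial 340 nm absorbance at least 2 fold that of control wells; inactive = change under 2 fold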;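 note: initial absorbance extrapolated from kinetic A340 decline of NADH oxidation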
NADH coupling = inhibition of NAD/NADH coupling enzymes, library profiling; coupled PK/LDH NADH assays, four targets; IC50, µM (series often up to 10 µM), for the others: at the top dose inhibition; 65,000 compounds, 0.02% hits; AID 774;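 active = single-dose screening hits from any of four coupled enzyme assays that gave an IC50 when retested across doses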;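 note: the DPM-DC format reads NADH fluorescence rather than 340 nm absorbance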
Spn MK inh = blocks S. pneumoniae mevalonate kinase | 65,000 compounds, 0.48% hits | purified MK, PK/LDH-coupled NADH absorbance 340 nm | AID 555 | inhibition, % at 10 µM;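 active = ranked among the strongest by inhibition in the single 10 µM screen, a fixed top-ranked set picked for dose follow-up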
Spn DPM-DC inh = blocks S. pneumoniae diphosphomevalonate decarboxylase; purified DPM-DC, PK/LDH coupled NADH fluorescence; calls only at 10 µM; 65,000 compounds, 0.49% hits;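 active = the 320 compounds with the highest percent inhibition in the single-dose primary screen, excluding strongly autofluorescent ones, cut at about 32% in these data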;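 note: kinetic rate of NADH fluorescence loss reporting ADP formed by the decarboxylase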
PMK inhibit = inhibitors of Streptococcus pneumoniae phosphomevalonate kinase; purified PMK, PK/LDH-coupled NADH absorbance 340 nm; inhibition, % at 10 µM; AID 539; 65,000 compounds, 0.49% hits;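 active = top-ranked compounds by inhibition in the single 10 µM screen, taking a fixed number of the strongest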;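 note: 0% = full reaction with DMSO carrier and 100% = background rate without enzyme reaction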
* hit, by the source's call; i = inactive; . = no result given; + = active, no number. Shown are actives, neighbours in structure and some others; about 6.3% of the full set was active somewhere.

SMILES | Autofluor 339 | A340 absorber | NADH coupling | Spn MK inh | Spn DPM-DC inh | PMK inhibit
CCC1(CC)NC(=O)N(CC(=O)Nc2sc3c(c2C(N)=O)CCC3)C1=O | 1.1 | 1 | 8% | 0 | i | 19
O=C(c1coc2ccc(O)c(CN3CCOCC3)c12)C1CC1 | 1.1 | 1 | 9% | 13 | i | 13
COC(=O)c1ccc(Oc2c(C)oc3c(CN4CCN(C)CC4)c(O)ccc3c2=O)cc1 | 3.8* | 1.1 | 9% | 5 | . | 13
CCOC(=O)c1[nH]c2ccc(F)cc2c1NC(=O)CN1CCc2cc(OC)c(OC)cc2C1 | 1.9 | 1 | 11% | 14 | i | 13
COc1ccc(OC)c(CC(NC(C)=O)C(=O)NC2CCN(c3nc(C)cc(C)c3C#N)CC2)c1 (stereo not drawn) | 2.8* | 1 | 10% | 12 | i | 0
CCS(=O)(=O)Nc1ccc(-c2ccc(NS(=O)(=O)CC)c(OC)c2)cc1OC | 1.3 | 1 | 6% | 9 | i | 9
Cc1c(Cl)cccc1N1C(=O)CC(N(O)c2ccccc2)C1=O (stereo not drawn) | 1 | 1 | 6% | 13 | i | 6
COc1ccc(CCNc2oc(-c3ccc(OC)c(OC)c3)nc2C#N)cc1 | 3.9* | 1.1 | 4% | 8 | . | 0
COC(=O)c1[nH]c2cccc(OC)c2c1NC(=O)CCN1CCN(c2ccccc2OC)CC1 | 3.1* | 1 | 20% | 12 | + | 13
CC(=O)C(C(C)=O)c1c(Cl)c(O)c(O)c2c(C(=O)c3ccccc3)coc12 | 1 | 1.1 | 1% | 2 | i | 0
CC(=O)N1C(C(=O)O)CSC1c1ccc(C)cc1 (stereo not drawn) | 1 | 1 | 1% | 0 | i | 2
COc1ccccc1NC(=O)c1oc2ccccc2c1NC(=O)c1ccco1 | 5* | 1 | 9% | 10 | . | 7
Cc1cc(C)c2nc(N3CCCN(C(=O)c4cnccn4)CC3)c(C#N)cc2c1 | 1.3 | 0.98 | 5% | 6 | i | 9
Cc1cc(C)cc(Nc2ncc3c(n2)CCCC3=O)c1 | 1.1 | 1.1 | 4% | 8 | i | 4
COc1ccc(OC)c(NC(=O)CSCC(=O)O)c1 | 1.1 | 1 | 4% | 7 | i | 4
Cc1nn(-c2ccccc2)c2sc(C(=O)N3CCCCC3)cc12 | 1.2 | 1 | 2% | 6 | i | 0
CCN(CC)C(=O)C1CCN(Cc2ccc(Br)cc2)CC1 | 2.7* | 1.1 | 8% | 0 | i | 6
CNc1nnc(-c2cc3ccccc3oc2=O)s1 | 2.3* | 1.1 | 4% | 3 | i | 3
CCCc1nnc(NC(=O)CN2CCOCC2)s1 | 0.75 | 0.99 | 17% | 8 | + | 11
COC(=O)C1=C(C)NC(C)=C(C(=O)OC)C1c1cc2ccc(C)cc2[nH]c1=O | 2.2* | 1.1 | 8% | 5 | i | 6
CCN(CC)Cc1c(O)ccc2c(-c3ccccc3)cc(=O)oc12 | 2.1* | 1.1 | 9% | 7 | . | 10
CCCn1c2ccccc2c2nc3ccccc3nc21 | 2.4* | 1.1 | 0% | 0 | i | 0
CC1=C(C(=O)OC2CCCC2)C(c2ccc(C)o2)C2=C(CC(c3cccs3)CC2=O)N1 (stereo not drawn) | 1.1 | 0.99 | 3% | 3 | i | 16
Cc1ccc(-n2c(Cc3cccn3C)nnc2SCC(=O)NCc2ccco2)cc1 | 1.2 | 1 | 5% | 7 | i | 7
O=C(CNS(=O)(=O)c1ccc(Br)s1)N1CCC(N2CCCCC2)CC1 | 1.1 | 1 | 5% | 0 | i | 16
SMILES | Autofluor 339 | A340 absorber | NADH coupling | Spn MK inh | Spn DPM-DC inh | PMK inhibit
Cc1ccc(-n2nc(C)c3c(C)c(CCC(=O)NCc4ccco4)c(C)nc32)cc1 | 2.2* | 1.1 | 6% | 1 | . | 10
O=C(c1cc2nc(-c3ccccc3)cc(-c3ccccc3)n2n1)N1CCN(C(=O)c2ccco2)CC1 | 3.7* | 1.1 | 9% | 9 | . | 8
CCCOc1ccc(OC(=O)c2ccc(Br)o2)cc1 | 1.1 | 1.1 | 2% | 5 | i | 0
CCc1c(C(=O)Nc2ccncc2)csc1C | 1.1 | 1 | 2% | 7 | i | 0
CCN1C(=O)NC(c2cc(Br)ccc2OC)C(C(=O)OC)=C1C (stereo not drawn) | 1 | 0.99 | 4% | 11 | i | 13
CC1=CCC2(CO)COC(c3ccccc3O)C1C2 (stereo not drawn) | 1.1 | 1 | 8% | 11 | i | 7
Cc1cc(OCc2nn[nH]n2)c2c(-c3ccccc3)cc(=O)oc2c1 | 2* | 1.1 | 2% | 5 | i | 0
N#Cc1nc(Cc2ccccc2)oc1N1CCC(C(N)=O)CC1 | 1.1 | 1 | 8% | 11 | i | 12
Cc1ccc(C2C3=C(CCCC3=O)Nc3nc(SCC(=O)NCc4ccco4)[nH]c(=O)c32)cc1 (stereo not drawn) | 3.6* | 1.1 | 10% | 9 | i | 7
COc1ccc(OC)c(-c2cc(C(=O)Nc3c(C)nn(Cc4ccccc4)c3C)no2)c1 | 1.4 | 1 | 5% | 1 | i | 13
C=CCn1c(-c2cccs2)nc2nc3ccccc3nc21 | 1.4 | 1 | 1% | 0 | . | 13
Cc1cc(N2CCN(C(=O)c3ccco3)CC2)n2nc(C)c(-c3ccccc3)c2n1 | 1.4 | 1.1 | 7% | 11 | i | 11
CC(C(=O)O)C1SC(=O)NC1=O (stereo not drawn) | 1 | 1 | 0% | 0 | i | 0
CCc1ccc2[nH]c(=O)c(CN(CCN(CC)CC)C(=O)NC3CCCCC3)cc2c1 | 1.6 | 1.1 | 12% | 0 | i | 21
CC1(C)Cc2nc(N)c(C(=O)NCCO)cc2CO1 | 2.3* | 1.1 | 4% | 2 | . | 5
Cc1nn(-c2ccccc2)c2sc(C(=O)N(CC(=O)NC3CCCC3)Cc3ccco3)cc12 | 1.2 | 1.1 | 3% | 9 | i | 1
Cc1cc(C)nc(SCc2nnc(SCC(=O)Nc3ccccc3C)n2Cc2ccco2)n1 | 1 | 1 | 5% | 0 | i | 11
CC(=O)N(CCO)Cc1cc2cc(C)cc(C)c2[nH]c1=O | 2 | 1 | 14% | 8 | i | 14
CNC(=O)c1cc2ccc(OC)cc2oc1=O | 3.6* | 1.2 | 7% | 10 | . | 4
O=C(NCCc1ccccc1)c1ccccc1NS(=O)(=O)N1CCCC1 | 3.4* | 1 | 6% | 5 | . | 6
CCOC(=O)c1cnn(CCOC(=O)Cc2cccs2)c1NC(=O)Cc1cccs1 | 1.1 | 0.99 | 8% | 8 | i | 15
CCCN(CCC)c1nc(C)cc(C(C#N)c2nc3ccccc3o2)n1 (stereo not drawn) | 2.2* | 1 | 4% | 5 | i | 8
COc1ccc(CNc2oc(COc3ccccc3)nc2C#N)cc1 | 0.96 | 1 | 7% | 5 | i | 16
CCc1c(C)sc(NC(=O)c2cc(-c3ccco3)on2)c1C#N | 1.1 | 1.1 | 4% | 7 | i | 4
CC(C)CCNC(=O)COc1ccc2c3c(c(=O)oc2c1)CCC3 | 3.1* | 1.1 | 15% | 6 | i | 18
Cc1cc(N2CCOCC2)nc2ccc(NC(=O)C3CCC(C)CC3)cc12 (stereo not drawn) | 2.3* | 1 | 1% | 1 | . | 3
CCC1CCCCN1C(=O)CSc1nnc(CNC(=O)c2cc(OC)c(OC)c(OC)c2)o1 (stereo not drawn) | 1 | 1 | 9% | 7 | i | 19
COc1cccc(CNC(=O)C2CCCN(c3nn4c(=O)cc(C)nc4s3)C2)c1 (stereo not drawn) | 1.1 | 1 | 9% | 0 | i | 27*
Oc1cc2ccccc2cc1-c1n[nH]c(=S)o1 | 3* | 1 | 12% | 1 | i | 12
